# In the supplement of paper PMC12494721:
# Structures can show the parent of a compound that is named as a salt.
# Tested on: Ruminococcus gnavus DSM 108212
# Test: fold change of 2-Phenylethylamine concentration vs plate DMSO controls (fold change (ratio)); higher = more amine produced, active = hit call of the paper (significant change in both replicates, either direction)
# Conditions: incubation time: 27 h, anaerobic, 37 °C;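 for the amine columns active = adjusted P below 0.05 in both replicates with a change the same way and a mean fold change under 0.8 or over 1.25; inactive = the rest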
# How it was run: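 Anaerobic mGAM cultures of four gut bacterial strains were grown at 37 °C for 27 h in 80 µL wells, starting at OD 0.1 before 1:1 dilution. Compounds were at 20 µM final (sweeteners 50 µM). Whole cultures were extracted with cold acetonitrile/methanol containing 0.1% formic acid and centrifuged. Amines were quantified by LC–triple-quadrupole MS (dynamic MRM) against external calibration curves and drift-corrected within batch. Each value is the fold change versus plate DMSO controls, averaged over 2 biological replicates.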
row,SMILES,fold change of 2-Phenylethylamine concentration
1,Oc1c(Cl)cc(Cl)cc1Sc1cc(Cl)cc(Cl)c1O [Bithionol] (20 µM),0.0838 (active)
2,CO[C@@]1(NC(=O)C2SC(=C(C(N)=O)C(=O)O)S2)C(=O)N2C(C(=O)O)=C(CSc3nnnn3C)CS[C@@H]21 (some centres undefined) [Cefotetan] (20 µM),1.1 (inactive)
3,N#CC(c1ccc(Cl)cc1)c1c(Cl)cc(-n2ncc(=O)[nH]c2=O)cc1Cl (centres undefined) [Diclazuril] (20 µM),0.81 (inactive)
4,CN(C)CCCN1c2ccccc2Sc2ccc(C(F)(F)F)cc21 [Triflupromazine hydrochloride] (20 µM),0.821 (inactive)
5,CCC(=O)OCC(=O)[C@@]1(OC(=O)CC)[C@@H](C)C[C@H]2[C@@H]3CCC4=CC(=O)C=C[C@]4(C)[C@@]3(Cl)[C@@H](O)C[C@@]21C [Beclomethasone dipropionate] (20 µM),0.921 (inactive)
6,O=C1CN(/N=C/c2ccc(-c3ccc([N+](=O)[O-])cc3)o2)C(=O)N1 [Dantrolene sodium salt] (20 µM),0.939 (inactive)
7,CC(C)(C(=O)O)c1ccc(C(O)CCCN2CCC(C(O)(c3ccccc3)c3ccccc3)CC2)cc1 (centres undefined) [Fexofenadine hydrochloride] (20 µM),0.993 (inactive)
8,C[C@H]1[C@@H](O)O[C@@H]2O[C@@]3(C)CC[C@H]4[C@H](C)CC[C@@H]1[C@@]24OO3 [Artenimol] (20 µM),0.965 (inactive)
9,CC(C)(C)NC[C@H](O)COc1ccccc1C1CCCC1 [Penbutolol sulfate] (20 µM),1.25 (inactive)
10,Cc1ccc(-c2ncc(Cl)cc2-c2ccc(S(C)(=O)=O)cc2)cn1 [Etoricoxib] (20 µM),1.19 (inactive)
11,Clc1ccc(CO/N=C(\Cn2ccnc2)c2ccc(Cl)cc2Cl)c(Cl)c1 [Oxiconazole nitrate] (20 µM),0.629 (inactive)
12,NCc1ccc(S(N)(=O)=O)cc1 [Mafenide hydrochloride] (20 µM),0.755 (inactive)
13,c1ccc(-c2ccc(C(c3ccccc3)n3ccnc3)cc2)cc1 (centres undefined) [Bifonazole] (20 µM),0.927 (inactive)
14,OC[C@H]1O[C@@H](O[C@H]2[C@H](O)[C@@H](O)[C@H](O)O[C@@H]2CO)[C@H](O)[C@@H](O)[C@H]1O [Lactose] (50 µM),0.976 (inactive)
15,CC(CNC1CCCCC1)OC(=O)c1ccccc1 (centres undefined) [Hexylcaine hydrochloride] (20 µM),1.01 (inactive)
16,CN(C)CCc1c[nH]c2ccc(Cn3cncn3)cc12 [Rizatriptan benzoate] (20 µM),0.989 (inactive)
17,CC[N+]1(CC)CCC(=C(c2ccccc2)c2ccccc2)C1C (centres undefined) [Prifinium Bromide] (20 µM),0.85 (inactive)
18,COc1ccc(C(=O)c2ccc(C)cc2)c(O)c1 [Mexenone] (20 µM),1.04 (inactive)
19,CC(C)NCC(O)COc1ccc(CCOCC2CC2)cc1 (centres undefined) [Betaxolol hydrochloride] (20 µM),1.01 (inactive)
20,COc1cc(N)cn[n+]1-c1ccccc1 [Amezinium metilsulfate] (20 µM),1.11 (inactive)

row,SMILES,fold change of 2-Phenylethylamine concentration
1,C[C@H](NCc1ccc(OCc2cccc(F)c2)cc1)C(N)=O [Safinamide] (20 µM),0.96 (inactive)
2,CC#C[C@]1(O)CC[C@H]2[C@@H]3CCC4=CC(=O)CCC4=C3[C@@H](c3ccc(N(C)C)cc3)C[C@@]21C [Mifepristone] (20 µM),0.902 (inactive)
3,O=C1CCC(N2C(=O)c3ccccc3C2=O)C(=O)N1 (centres undefined) [Thalidomide] (20 µM),0.981 (inactive)
4,CCCC(=O)Nc1ncnc2c1ncn2[C@@H]1O[C@@H]2COP(=O)(O)O[C@H]2[C@H]1OC(=O)CCC [Bucladesine sodium salt] (20 µM),0.975 (inactive)
5,CCOC(=O)C1=C[C@@H](OC(CC)CC)[C@H](NC(C)=O)[C@@H](N)C1 [Oseltamivir phosphate] (20 µM),1.05 (inactive)
6,Brc1c(NC2=NCCN2)ccc2nccnc12 [Brimonidine L-tartrate] (20 µM),1.05 (inactive)
7,CC(C)(C)NC[C@H](O)COc1nsnc1N1CCOCC1 [Timolol maleate salt] (20 µM),0.997 (inactive)
8,O=C(CCCN1CCC(O)(c2ccc(Cl)cc2)CC1)c1ccc(F)cc1 [Haloperidol] (20 µM),0.965 (inactive)
9,OC[C@@H](O)[C@H](O)[C@@H](O)CO [Xylitol] (50 µM),1.08 (inactive)
10,Cc1cnc(C(=O)NCCc2ccc(S(=O)(=O)NC(=O)NC3CCCCC3)cc2)cn1 [Glipizide] (20 µM),1.03 (inactive)
11,Fc1ccc([C@@H]2CCNC[C@H]2COc2ccc3c(c2)OCO3)cc1 [Paroxetine hydrochloride] (20 µM),0.885 (inactive)
12,Nc1nnc(-c2cccc(Cl)c2Cl)c(N)n1 [Lamotrigine] (20 µM),1.06 (inactive)
13,Oc1c(Cl)cc(Cl)c(Cl)c1Cc1c(O)c(Cl)cc(Cl)c1Cl (20 µM),0.0513 (active)
14,Cc1c(Nc2ncccc2C(=O)O)cccc1C(F)(F)F [Flunixin meglumine] (20 µM),1.02 (inactive)
15,COc1c(O)cc2c(c1O)[C@@H]1O[C@H](CO)[C@@H](O)[C@H](O)[C@H]1OC2=O [Bergenin] (20 µM),1.05 (inactive)
16,Nc1c(CC(=O)O)cccc1C(=O)c1ccc(Br)cc1 [Bromfenac] (20 µM),1.15 (inactive)
17,CNC[C@H](O)[C@@H](O)[C@H](O)[C@H](O)CO [Meglumine] (20 µM),0.998 (inactive)
18,O=C(Nc1ccc([N+](=O)[O-])cc1Cl)c1cc(Cl)ccc1O [Niclosamide] (20 µM),0.934 (inactive)
19,CN1CCN2c3ncccc3Cc3ccccc3C2C1 (centres undefined) [Mirtazapine] (20 µM),1.04 (inactive)
